The source made the active and inactive calls. How the source made its calls: active means hit-call score of the fitted dose curve at least 0.9, where 1 is the maximum; inactive means score below 0.9.

A short description of this test: CCTE_Shafer_MEA_acute_per_network_burst_spike_number_std: CCTE's Neural Acute Assay for Standard Deviation of Number of Spikes in a Network Burst, Shafer Lab (AID 2284020).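 Further: fitted for decrease in spike-number SD versus DMSO so actives lower it.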 Here is the method:
CCTE_Shafer_MEA_acute assay is conducted using Axion Biosystems 48 well microelectrode array (MEA) plates and Maestro recording system. Each well of the MEA plate contains a grid of 16 microelectrodes embedded in the culture surface. Electrically active cells, such as neurons, can be cultured over the electrodes, and electrical activity in these cells can be recorded extracellularly. The spontaneous firing of neurons is captured from each electrode on a microsecond timescale providing both temporally and spatially precise data. […] The CCTE_Shafer_MEA_acute assay uses primary cultures of rat cortical neurons. As these cultures mature over time, neural networks develop functional activity and form cohesive networks in which electrical activity can be highly coordinated. Baseline 40-minute recordings are made on days post-plating 13 or 15, followed by a secondary 40-minute recording after chemical exposure.CCTE_Shafer_MEA_acute_per_network_burst_spike_number_std is a component of the CCTE_Shafer_MEA_acute assay. It measures the standard deviation of the number of spikes (action potential firings) in a network burst (temporally-clustered group of spikes across multiple electrodes) during a recording in a microelectrode array (MEA) using Axion Biosystems Maestro 768 channel amplifier with the AxIS adaptive spike detector. The recordings before and after chemical treatment are used to calculate a percent change in the standard deviation of the number of spikes in network bursts in each well.Data from the assay component CCTE_Shafer_MEA_acute_burst_spike_number_std was analyzed into 1 assay endpoint. This assay endpoint, CCTE_Shafer_MEA_acute_burst_spike_number_std, was analyzed in the negative analysis fitting direction relative to DMSO as the negative control and baseline of activity. Using a type of functional reporter, gain or loss-of-signal activity can be used to understand electrical activity.
Spontaneous activity in the cortical cultures was recorded using an Axion Biosystems Maestro 768 channel amplifier and Axion Integrated Studios (AxIS) v1.8 (or later) software. The amplifier recorded from all channels simultaneously (gain = 1200 x; sampling rate = 12.5 kHz/channel): raw signals were filtered with a Butterworth band-pass filter (300-5000 Hz), which filters out slower local field potentials leaving only fast potentials, i.e., "spikes", arising from extracellular currents associated with action potentials (Pine 2006; Wheeler and Nam 2011). On-line spike detection of filtered signals was conducted with the AxIS adaptive spike detector, using a threshold of 8x the root mean squared (rms) noise on each channel. Any electrodes with rms noise levels greater than 5 uV were grounded (e.g., no data were recorded). Once grounded, an electrode was grounded for the duration of the experiment. All recordings were conducted at 37 C. Wells were deemed usable if on the day of the exposure >/= 10 electrodes were active (defined as >/= 5 spikes/min). On DIV 13 or 15, a minimum of three wells from one cortical culture preparation were treated with each compound (0.03-40 uM). Prior to recording baseline activity, each mwMEA plate was placed in the Maestro at 37 C and allowed to sit for 20 min while firing rates stabilized. Baseline activity (40 min) was recorded before the addition of each compound. An additional 40 min of spontaneous activity was recorded in the presence of each compound. Changes in network parameters relative to baseline were assessed following compound treatment.
The AC50 is the midpoint of the concentration-response curve, whichever way the signal moves. On to `CCCC(=NOCC)C1=C(O)CC(CC(C)SCC)CC1=O` (stereo unspecified), for which the AC50 was 25.4 µM (active).
As to `CC1(C)CCC(=Cc2ccc(Cl)cc2)C1(O)Cn1cncn1` (stereo unspecified), the outcome was inactive.
In the case of `Cn1c(-c2ccccc2)cc(-c2ccccc2)[n+]1C`, the compound was classed as inactive.
The same measure, in the same setting: the entry for `Cc1nc(N(C)C)nc(OC(=O)N(C)C)c1C` is “inactive”.
In the case of `CC(C)N1C(=O)N(c2ccccc2)CSC1=NC(C)(C)C`, the AC50 was 17.6 µM (active).
On to `COP(=S)(OC)SCn1nnc2ccccc2c1=O`, for which the compound was classed as inactive.
Regarding `CO/N=C(/C1=NOCCO1)c1ccccc1Oc1ncnc(Oc2ccccc2Cl)c1F`, the outcome was inactive.
With `N#Cc1c[nH]cc1-c1cccc2c1OC(F)(F)O2`, the AC50 is 20 µM (active).
In the case of `Cc1ccc(N=CN(C)C=Nc2ccc(C)cc2C)c(C)c1`, the AC50 is 4.1 µM (active).
`COCC(=O)N(c1c(C)cccc1C)C(C)C(=O)OC` (stereo unspecified): the result was inactive.
Take `O=C(Nc1ccccc1-c1ccc(Cl)cc1)c1cccnc1Cl`: the call was inactive.
As to `CC(C)N1C(=O)c2ccccc2NS1(=O)=O`, the compound was classed as inactive.
`CNC(=O)Oc1cccc2ccccc12`: the call was inactive.
Still for that read-out and setting: the entry for `Clc1nc(Cl)nc(Nc2ccccc2Cl)n1` is “inactive”; for `CCOP(=O)(OCC)Oc1nc(Cl)c(Cl)cc1Cl` it is “inactive”; for `Nc1c(Cl)c(F)nc(OCC(=O)O)c1Cl` it is “inactive”.
On the same count and under the same terms, the entry for `CCCCC(O)(Cn1cncn1)c1ccc(Cl)cc1Cl` (stereo unspecified) is “inactive”.
With `Cc1c(COC(=O)[C@@H]2[C@H](/C=C(\Cl)C(F)(F)F)C2(C)C)cccc1-c1ccccc1`, the concentration at half-maximal activity (AC50) was 0.931 µM (active).
`C=C(C)CN(CC)c1c([N+](=O)[O-])cc(C(F)(F)F)cc1[N+](=O)[O-]`: the call was inactive.
`CCOc1cc(C(C)(C)C)ccc1C1COC(c2c(F)cccc2F)=N1` (stereo unspecified): the AC50 was 29 µM (active).
On to `OC(c1ccc(Cl)cc1)(c1ccc(Cl)cc1)C(Cl)(Cl)Cl`, for which the AC50 is 20 µM (active).
Regarding `CC(C)C1(C)N=C(c2ncccc2C(=O)O)NC1=O` (stereo unspecified), the compound was classed as inactive.
`CCOC(=O)C(C)OC(=O)c1cc(Oc2ccc(C(F)(F)F)cc2Cl)ccc1[N+](=O)[O-]` (stereo unspecified): the outcome was inactive.
Consider `CCCN(CC)CC1COC2(CCC(C(C)(C)C)CC2)O1` (stereo unspecified), for which the compound was classed as inactive.
On to `N#CN=C1SCCN1Cc1ccc(Cl)nc1`, for which the result was inactive.
Turning to `CC(C)=CC1C(C(=O)OCc2coc(Cc3ccccc3)c2)C1(C)C` (stereo unspecified), the AC50 is 20 µM (active).
Consider `CC1(C)C(C=C(Cl)Cl)C1C(=O)OC(C#N)c1cccc(Oc2ccccc2)c1` (stereo unspecified), for which the outcome was inactive.
On to `CC1(C)C(C(=O)OC(C#N)c2cccc(Oc3ccccc3)c2)C1(C)C` (stereo unspecified), for which the call was inactive.
Consider `CN/C(=N\[N+](=O)[O-])NCc1cnc(Cl)s1`, for which the result was inactive.
In the case of `COC(=O)N(C(=O)N1CO[C@@]2(C(=O)OC)Cc3cc(Cl)ccc3C2=N1)c1ccc(OC(F)(F)F)cc1`, the compound was called inactive.
With `CCOc1nc(F)cc2nc(S(=O)(=O)Nc3c(Cl)cccc3Cl)nn12`, the result was inactive.

For the origin of these results see PubChem BioAssay (EPA / NIEHS).
